For 22 compounds, growth inhibition results are on record in PubChem BioAssay (NCI).

Test [1] in a line: NCI Yeast Anticancer Drug Screen. Data for the rad50 strain (AID 155).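 Note: 0% = growth of vehicle-only cultures of the same strain.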 As to conditions: S. cerevisiae rad50 strain growth inhibition; at 50.0 µM; active compounds read high. Put shortly:
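Growth of the mutant yeast was measured after compound exposure and referenced to vehicle-treated cultures.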

The nature of test [2]: NCI Yeast Anticancer Drug Screen. Data for the mec2-1 strain (AID 157). As to conditions: S. cerevisiae mec2-1 strain, at 50.0 µM, active compounds read high. Summed up:
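Compounds were applied to mec2-1 yeast cells. Their growth was then compared with that of vehicle-treated cultures to give growth inhibition.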

Test [3] in a line: NCI Yeast Anticancer Drug Screen. Data for the sgs1 mgt1 strain (AID 161).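 Note: 0% = growth of cultures given vehicle only.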 Particulars: S. cerevisiae sgs1 mgt1 strain, at 50.0 µM, active compounds read high. Summed up: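 Percent growth inhibition was derived by comparing compound-exposed mutant yeast with vehicle-exposed cultures. The strain carries alterations in DNA damage repair.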
Test [4] in a line: NCI Yeast Anticancer Drug Screen. Data for the cln2 rad14 strain (AID 165).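 Note: 0% = growth equal to vehicle treated cultures.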 Particulars: S. cerevisiae cln2 rad14 strain, at 50.0 µM, active compounds read high. Summed up:
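Strain: cln2 rad14 yeast, altered in cell cycle control and DNA damage repair. Read-out: growth inhibition vs vehicle.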

Test [5] is described as follows: NCI Yeast Anticancer Drug Screen. Data for the bub3 strain (AID 167). Particulars: S. cerevisiae bub3 mutant strain, at 50.0 µM, active compounds read high. Summed up: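 Whole-cell yeast assay. The mutant strain was incubated with compounds, and growth inhibition was determined by comparison with vehicle-treated cells.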
Test [6] in a line: NCI Yeast Anticancer Drug Screen. Data for the mlh1 rad18 strain (AID 175). Particulars: S. cerevisiae mlh1 rad18 strain growth inhibition; at 50.0 µM; active compounds read high. Put shortly: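 A repair-deficient yeast strain is exposed to test compound, and growth is scored relative to vehicle-treated controls.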

Compounds without any hit were thinned out: in the full panel of roughly 79,000, 15% have a hit. Values without a mark were called inactive. Activity calls are given as the source filed them. Cut-off read from the data, not from the text of the source: active = growth inhibition above about 70%; inactive = the rest.

Consider `COc1ccc(Cc2ccc(OC)c3ccccc23)c2ccccc12`, for which the growth inhibition is 9.65% in test [1]; -2.45% in test [2]; 4.3% in test [3]; -30.9% in test [4]; 15.2% in test [5]; -5.25% in test [6].
As for `COC(=O)/C(=N\NC(=S)NN)C(C(=O)C(=O)Nc1ccccc1C(N)=O)c1nc2ccccc2[nH]c1=O` (configuration not stated), the growth inhibition was 24.9% in test [1]; 6.9% in test [2]; 14.9% in test [3]; -42.5% in test [4]; -4.5% in test [5]; 23.1% in test [6].
For the compound `COc1ccc2c(c1)CC1c3[nH]c4ccccc4c3CCN1C2` (configuration not stated), the growth inhibition was 52.7% in test [1]; 35.5% in test [2]; 52.9% in test [3]; 32.5% in test [4]; 19.1% in test [5]; 79% (active) in test [6].
With `COC(=O)c1nc(=S)[nH]c(C(=O)OC)c1C(=O)c1ccc(OC)cc1`, the growth inhibition is -31.9% in test [1]; -17.6% in test [2]; -10.2% in test [3]; -7.9% in test [4]; -30.4% in test [5]; 1.2% in test [6].
As to `CC1(C)CC2(C)Sc3ccccc3N2C(=S)N1` (configuration not stated), the growth inhibition is -35.6% in test [1]; -2.15% in test [2]; 13.8% in test [3]; -19.6% in test [4]; -0.75% in test [5]; 17.9% in test [6].
Turning to `COc1cccc(-c2nc3ccccc3c(=O)[nH]2)c1OC`, the growth inhibition in test [1] was 33.2%; in test [2] it was -16.6%; in test [3] it was 10.1%; in test [4], 18.1%; in test [5], 16.5%; in test [6] it was 19.9%.
As for `NC(=O)N1CCCCN1C(N)=O`, the growth inhibition in test [1] is 9.9%; in test [2], -7.95%; in test [3], -1.6%; in test [4], -55%; in test [5] it was 6.75%; in test [6], -4.65%.
In the case of `CCOc1ccccc1/C=C(\C#N)c1cccc(Cl)c1`, the growth inhibition was 42.6% in test [1]; 9.75% in test [2]; 29.9% in test [3]; 13.8% in test [4]; 19.5% in test [5]; -4.15% in test [6].
Turning to `CCCN=C(C)C(C)=NCCC`, the growth inhibition in test [1] was -18.7%; in test [2] it was -15.1%; in test [3] it was -15.1%; in test [4], -11%; in test [5], -19.4%; in test [6], -11.3%.
With `O=C(O)Cc1[nH]c(=O)[nH]c(=O)c1CCl`, the growth inhibition in test [1] was -27.9%; in test [2], -7.75%; in test [3], -10.1%; in test [4] it was -1.3%; in test [5], -19.2%; in test [6], -18.1%.
For `CCN(CC)CCOC(=O)c1noc2cc([N+](=O)[O-])ccc12`, the growth inhibition in test [1] was 0.7%; in test [2], 12.9%; in test [3], -1.25%; in test [4], -23.7%; in test [5], 5%; in test [6] it was 9.85%.
`Cc1ccc2c(c1)C=C/C(=C/c1cc[n+](C)c3ccccc13)N2C`: the growth inhibition in test [1] was -7.95%; in test [2], -22.2%; in test [3] it was 13.3%; in test [4], -1.05%; in test [5] it was -5.8%; in test [6] it was 1.55%.
As for `Cc1cc(C)c2[nH]c(=O)c(C)c(C)c2c1Br`, the growth inhibition is -0.5% in test [1]; 5.55% in test [2]; -7.2% in test [3]; -16.6% in test [4]; -1.3% in test [5]; -0.25% in test [6].
Take `Cc1ccc(C2C3CCC(=O)C=C3CN2C=O)cc1O` (configuration not stated): the growth inhibition in test [1] was 10.2%; in test [2], 8.4%; in test [3] it was -3.2%; in test [4] it was -44.6%; in test [5] it was -2.6%; in test [6], 12.8%.
As for `O=C1CCCNc2c(Br)cc(Br)cc21`, the growth inhibition in test [1] was 49.2%; in test [2] it was 24.7%; in test [3] it was 14.2%; in test [4] it was 8.6%; in test [5], 46.5%; in test [6] it was 14.8%.
In the case of `O=S1(=O)OCOS(=O)(=O)OCO1`, the growth inhibition in test [1] is -24.9%; in test [2] it was -28.6%; in test [3], -14.2%; in test [4] it was -4.8%; in test [5] it was -13.8%; in test [6], -19.9%.
`O=C(/C=C/c1cccs1)c1ccc(C(=O)/C=C/c2cccs2)cc1`: the growth inhibition is -32.6% in test [1]; -46.4% in test [2]; -18% in test [3]; 11.2% in test [4]; -3.5% in test [5]; -31.9% in test [6].
As for `O=C(OC(=O)c1ccc(Cl)cc1)c1ccc(Cl)cc1`, the growth inhibition in test [1] was -4.65%; in test [2] it was 25.9%; in test [3], 5.45%; in test [4], -8.15%; in test [5], -9.2%; in test [6], -7.35%.
With `O=C(O)Cc1ccccc1-c1ccccc1`, the growth inhibition in test [1] is -22.2%; in test [2], -8.15%; in test [3], -19.2%; in test [4], 22.4%; in test [5] it was -6.2%; in test [6], -43.2%.
For `O=S(=O)(/N=c1/ccc(NS(=O)(=O)c2ccccc2)cn1O)c1ccccc1`, the growth inhibition in test [1] is 25.5%; in test [2], 3.8%; in test [3], 18.1%; in test [4], -23%; in test [5] it was 10.6%; in test [6] it was 14.6%.
Consider `N#Cc1c(Br)n(C2OC(CO)C(O)C2O)c2ncncc12` (configuration not stated), for which the growth inhibition in test [1] is 1.5%; in test [2], 7.5%; in test [3], 1.55%; in test [4], -0.05%; in test [5], 4.7%; in test [6] it was 2.7%.
Take `CN(C)CCC(O)c1ccccc1` (configuration not stated): the growth inhibition was 7.2% in test [1]; -1.25% in test [2]; 2.2% in test [3]; -20.5% in test [4]; -6.2% in test [5]; -22.6% in test [6].
